The list is not random: actives were taken first. Their share in the collection is about 18%.
HepG2 viability: HepG2 cytotoxicity, counter-screen for TGF-b inhibitors; Potency, µM (series often up to 46.1 µM), most hits filed as cytotoxic; HepG2 CAGA-GFP viability, ATP luminescence, 18 h; 410,000 tested, 0.76% active; AID 588856
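HepG2 CAGA-GFP cells (1000/well, DMEM with 1% FBS) received compound, then TGF-beta at 500 pg/mL final, and were incubated 18 hours at 37 degrees C. Viability was read by CellTiter-Glo luminescence. Media-only wells were set as complete cell-killing and DMSO as no toxicity.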
IL-1B inflam inh: inflammasome signaling inhibition, IL-1 beta readout; THP-1 LPS/ATP IL-1B secretion, AlphaLISA, 16 h; stronger effect = lower value; activity change, % at 57.5 µM; 360,000 tested, 4.7% active; AID 743279; in the data active = activity change below about -50%; inconclusive = mostly about -30% to -49%
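Secreted IL-1B measured by AlphaLISA bead assay after 16 h compound exposure of THP-1 cells; compounds (final up to 57.5 uM) added 1 h before LPS (250 ng/mL) and ATP (1.25 mM) stimulation; lower signal means less secretion.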
DT40 TDP1 no CPT: qHTS for Inhibitors of human tyrosyl-DNA phosphodiesterase 1 (TDP1): qHTS in cells in absence of CPT | DT40 Tdp1-/- hTDP1 cells, no CPT, ATP luminescence, 48 h | Potency, µM (series often up to 46.2 µM), most hits filed as inhibitors | 420,000 tested, 15% active; note: nearly all actives have a fitted effect of over 55% in size
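Luminescent ATP content (CellTiter-Glo) served as the growth readout. Knockout chicken DT40 cells expressing human TDP1 were exposed to compounds without camptothecin for a minimum 48 hr at 37 °C.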
TDP1 cell CPT: growth inhibition of DT40 Tdp1-/-;hTDP1 cells with camptothecin (screen for TDP1 inhibitors); chicken DT40 Tdp1-/-;hTDP1 cells + 20 nM CPT, ATP luminescence, 48 h; Potency, µM (doses to about 46.2 µM), usual class: inhibitors; 420,000 tested, 12% active; AID 686979; note: nearly all actives have a fitted effect of over 55% in size
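Cell growth measured by CellTiter-Glo luminescence after a minimum 48 h, 37 C compound exposure with 20 nM CPT in Tdp1-knockout DT40 cells stably expressing hTDP1, seeded 400/well; qHTS titration format.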
TGFb inhibitor: TGF-b pathway inhibition. Potency, µM (series often up to 46.1 µM), hits mostly inhibitors. 410,000 tested, 1.2% active. AID 588855. HepG2 CAGA-GFP TGF-b/SMAD3 reporter, GFP fluorescence, 18 h; TGF-beta stimulated, 500 pg/mL final; note: nearly all actives have a fitted effect of over 65% in size
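Inhibition was scored as loss of TGF-beta-induced (500 pg/mL final, 18 hours, 37 degrees C) GFP in HEPG2 cells carrying a CAGA-GFP reporter, in DMEM with 1% FBS. Well GFP was summed per cell; Activity was normalised to unstimulated and stimulated DMSO wells, then concentration-response fitting.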
TDP1 inh: blocks human tyrosyl-DNA phosphodiesterase 1; Potency, µM (series often up to 130 µM), most hits filed as inhibitors; Q9NUW8; recombinant TDP1, AlphaScreen DNA substrate cleavage; 350,000 tested, 0.28% active; note: nearly all actives have a fitted effect of over 40% in size
Target sequence (Q9NUW8 whole entry, looked up): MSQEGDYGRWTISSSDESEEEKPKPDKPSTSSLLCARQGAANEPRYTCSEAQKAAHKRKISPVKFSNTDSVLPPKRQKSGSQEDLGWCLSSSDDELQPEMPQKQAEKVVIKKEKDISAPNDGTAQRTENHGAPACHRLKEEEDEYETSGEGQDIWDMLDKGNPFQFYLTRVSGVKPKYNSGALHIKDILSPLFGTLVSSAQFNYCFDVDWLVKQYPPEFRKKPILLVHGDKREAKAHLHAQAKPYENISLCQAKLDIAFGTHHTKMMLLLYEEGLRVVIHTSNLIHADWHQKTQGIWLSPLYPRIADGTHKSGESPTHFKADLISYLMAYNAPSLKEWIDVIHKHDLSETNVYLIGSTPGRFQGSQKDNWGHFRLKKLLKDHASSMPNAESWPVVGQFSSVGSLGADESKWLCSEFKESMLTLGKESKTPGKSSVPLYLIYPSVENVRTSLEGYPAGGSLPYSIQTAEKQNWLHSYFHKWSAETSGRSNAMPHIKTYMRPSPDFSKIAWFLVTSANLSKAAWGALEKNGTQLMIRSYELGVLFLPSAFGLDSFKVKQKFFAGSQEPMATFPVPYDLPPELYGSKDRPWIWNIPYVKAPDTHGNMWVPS
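AlphaScreen read-out: signal falls as enzyme removes the 3' tyrosine-FITC from a 5'-biotinylated DNA oligo (15 nM, 5 min, RT). Enzyme was E. coli-made recombinant Tdp1 at 1 nM, exposed to compound for 15 min beforehand; beads 10 ug/ml, 10 min.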
Numbers stand for hits; [ ] = remark or other dose. Unless noted, calls come from the whole dose curve; as a rule, active = well fitted curve in the direction sought with a large enough effect; inconclusive = small, poorly fitted or top-dose-only effect, or another doubt; inactive = no such curve, though single readings can be large; an effect the other way counts as inactive or inconclusive.

What do the screens show for `O=C(Nc1ccc(S(=O)(=O)N2CCOCC2)cc1)c1ccc(Cl)cc1Cl`?
HepG2 viability: inactive; IL-1B inflam inh: inactive; DT40 TDP1 no CPT: 21µM; TDP1 cell CPT: inconclusive; TGFb inhibitor: inactive

How did OCCCn1c(C2CCCN2c2nc(-c3ccc(Cl)cc3)cs2)nc2cc(Cl)c(N3CCCCC3)cc21 (centres undefined) do in these assays?
HepG2 viability: inactive; IL-1B inflam inh: inactive; DT40 TDP1 no CPT: inconclusive; TDP1 cell CPT: inconclusive; TGFb inhibitor: inactive

How did COc1ccc(S(=O)(=O)N2CCCCCC2)cc1C(=O)N(C)Cc1ccco1 do in these assays?
HepG2 viability: inactive; IL-1B inflam inh: inactive; DT40 TDP1 no CPT: 18µM; TDP1 cell CPT: 26µM; TGFb inhibitor: inactive

What do the screens show for `CN(C)S(=O)(=O)n1cnc(C(CCO)c2ncn(S(=O)(=O)N(C)C)c2CCCO)c1` (centres undefined)?
HepG2 viability: inactive; IL-1B inflam inh: inactive; DT40 TDP1 no CPT: inactive; TDP1 cell CPT: inactive; TGFb inhibitor: inactive; TDP1 inh: inactive

How did CC(=O)c1ccc(NC(=O)C(C)OC(=O)c2ccc(Br)o2)cc1 (centres undefined) do in these assays?
HepG2 viability: inactive; IL-1B inflam inh: inactive; DT40 TDP1 no CPT: inconclusive; TDP1 cell CPT: inconclusive; TGFb inhibitor: inactive; TDP1 inh: inactive

How did CC(C)C[C@@H](NC(=O)[C@@H](O)[C@H](N)Cc1ccccc1)C(=O)O do in these assays?
DT40 TDP1 no CPT: inconclusive; TDP1 cell CPT: inconclusive; TDP1 inh: inactive

How did O=C(c1cc(-c2ccc(F)cc2)nc2ccccc12)N1CCN(C2CCS(=O)(=O)C2)CC1 (centres undefined) do in these assays?
HepG2 viability: inactive; IL-1B inflam inh: inactive; DT40 TDP1 no CPT: inactive; TDP1 cell CPT: inconclusive; TGFb inhibitor: inactive; TDP1 inh: inactive

How did Cc1cc2c(cc1C)-n1nnnc1C(N(C)CCc1ccccc1)C(=O)N2 (centres undefined) do in these assays?
IL-1B inflam inh: inactive; DT40 TDP1 no CPT: 14.6µM; TDP1 cell CPT: 23.1µM

How did CC(C)(C)C1CCc2nc(NC(=O)c3cccc(Cl)c3)sc2C1 (centres undefined) do in these assays?
HepG2 viability: inactive; DT40 TDP1 no CPT: 23µM; TDP1 cell CPT: inconclusive; TGFb inhibitor: inactive; TDP1 inh: inactive

Results for O=c1oc2c3c4c(cc2c(C(F)(F)F)c1CCN1CCOCC1)CCCN4CCC3 ?
HepG2 viability: inactive; IL-1B inflam inh: inactive; DT40 TDP1 no CPT: 16µM; TDP1 cell CPT: 16µM; TGFb inhibitor: inactive; TDP1 inh: inactive

Results for CCCCCN(C(=O)CCC(=O)OCC(=O)N(CC)C1CCCCC1)c1c(N)n(CCCC)c(=O)[nH]c1=O ?
HepG2 viability: inactive; IL-1B inflam inh: inactive; DT40 TDP1 no CPT: inactive; TDP1 cell CPT: inactive; TGFb inhibitor: inactive; TDP1 inh: inactive

What do the screens show for `Cn1c(CS/C(N)=N/N=C/c2ccccc2)c(Br)c(=O)n1-c1ccccc1`?
HepG2 viability: inactive; IL-1B inflam inh: inactive; DT40 TDP1 no CPT: inconclusive; TDP1 cell CPT: inconclusive; TGFb inhibitor: inactive; TDP1 inh: inactive

What do the screens show for `Cc1cc(F)ccc1NC(=O)C1CCCN(C(=O)c2cnn(-c3ccccc3)c2-n2cccc2)C1` (centres undefined)?
HepG2 viability: inactive; DT40 TDP1 no CPT: inconclusive; TDP1 cell CPT: inconclusive; TGFb inhibitor: inconclusive; TDP1 inh: inactive

How did O=C(Nc1cccc(NC(=O)c2ccccc2F)c1)c1ccccc1 do in these assays?
HepG2 viability: inactive; IL-1B inflam inh: -53.6; DT40 TDP1 no CPT: inconclusive; TDP1 cell CPT: inconclusive; TGFb inhibitor: inactive; TDP1 inh: inactive[12.3 µM]

Results for CCOC(=O)C1(C)Oc2ccccc2C(C(=O)OC)=C1C(=O)OC (centres undefined) ?
HepG2 viability: inactive; IL-1B inflam inh: inactive; DT40 TDP1 no CPT: 16.4µM; TDP1 cell CPT: inconclusive; TGFb inhibitor: inconclusive; TDP1 inh: inactive

How did COc1ccc(C(=O)N(Cc2ccc(N(C)C)cc2)Cc2ccco2)cc1Cl do in these assays?
HepG2 viability: inactive; DT40 TDP1 no CPT: 15µM; TDP1 cell CPT: 16µM; TDP1 inh: inactive

Results for Nc1c(-c2ccccc2)cnn1-c1cccc(C(F)(F)F)c1 ?
HepG2 viability: inactive; IL-1B inflam inh: inactive; DT40 TDP1 no CPT: inconclusive; TDP1 cell CPT: inactive; TGFb inhibitor: inactive; TDP1 inh: inactive

Results for C=CCN1C(=O)c2ccc(C(=O)N(CC)CC(=O)Nc3ccc(OC)cc3)cc2C1=O ?
HepG2 viability: inactive; IL-1B inflam inh: inactive; DT40 TDP1 no CPT: inactive; TDP1 cell CPT: inactive; TGFb inhibitor: inactive; TDP1 inh: inactive

Results for CN(C)S(=O)(=O)Oc1cccc(C(=O)Nc2ccc([N+](=O)[O-])cc2)c1 ?
HepG2 viability: inactive; IL-1B inflam inh: inactive; DT40 TDP1 no CPT: 8.2µM; TDP1 cell CPT: inconclusive; TGFb inhibitor: inactive; TDP1 inh: inactive

What do the screens show for `CCCOc1ccc(CSCCNC(=S)Nc2ccccc2)cc1`?
HepG2 viability: inactive; IL-1B inflam inh: inactive; DT40 TDP1 no CPT: 23µM; TDP1 cell CPT: 26µM; TGFb inhibitor: inconclusive; TDP1 inh: inactive

How did COc1cc(C2c3c([nH]c(=O)[nH]c3=O)Nc3ccc4ccccc4c32)cc(OC)c1OC (centres undefined) do in these assays?
HepG2 viability: inactive; IL-1B inflam inh: -92; DT40 TDP1 no CPT: inactive; TDP1 cell CPT: inactive; TGFb inhibitor: inactive

Results for Cc1ccc(NC(=O)C2(C)CCN2C2Cc3ccccc3C2)cc1 (centres undefined) ?
HepG2 viability: inactive; IL-1B inflam inh: inactive; DT40 TDP1 no CPT: inconclusive; TDP1 cell CPT: inconclusive; TGFb inhibitor: inconclusive

Results for Cc1ccccc1NC(=O)c1sc2nc(N3CCOCC3)c3c(c2c1N)CCCC3 ?
HepG2 viability: inactive; IL-1B inflam inh: inactive; DT40 TDP1 no CPT: 7.3µM; TDP1 cell CPT: inconclusive; TGFb inhibitor: inactive; TDP1 inh: inactive

What do the screens show for `O=C(C[n+]1ccccc1Cl)c1ccc(Br)cc1`?
HepG2 viability: inactive; DT40 TDP1 no CPT: inconclusive; TDP1 cell CPT: inconclusive; TGFb inhibitor: inactive

How did COc1ccc(Cl)cc1Nc1nc(Cl)nc(NCCO)n1 do in these assays?
HepG2 viability: inactive; IL-1B inflam inh: inactive; DT40 TDP1 no CPT: inconclusive; TDP1 cell CPT: inconclusive; TGFb inhibitor: inactive

How did CN(CCC#N)C(=O)COC(=O)c1c2c(nc3ccccc13)/C(=C\c1ccco1)CC2 do in these assays?
HepG2 viability: inactive; IL-1B inflam inh: -63.3; DT40 TDP1 no CPT: 13µM; TDP1 cell CPT: 20.6µM; TGFb inhibitor: inactive

Bioassay records as filed in PubChem BioAssay.
